This is a sample that favours compounds with a hit; in the whole collection about 2% have one here.
NPR2 activator – GC-B (human) receptor activation; P20594; HEK293-GC-B cells, CNP EC30, cGMP TR-FRET; 0% at EC30 CNP, 100% saturating CNP; activation, % at 10 µM; 370,000 tested, 0.11% active;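 active means activation at 10 µM reaching about 35% in either raw or pattern-adjusted values, limit read from the data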
FAS-TE inh – FAS thioesterase (human) inhibition. inhibition, % at 15 µM. P49327. recombinant FAS-TE, OMFH fluorogenic substrate, fluorescence endpoint. AID 602261. 360,000 tested, 0.67% active;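 active means compounds whose normalised, plate-corrected inhibition of enzyme fluorescence in the single-dose primary screen is 50% or more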;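 further: 0% = DMSO with enzyme and 100% = substrate without enzyme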
ADAM17 inh – inhibits human ADAM17 | P78536 | inhibition, % at 6.95 µM | recombinant ADAM17, EDANS/DABCYL FRET peptide cleavage | 370,000 tested, 0.83% active;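 active means inhibition above the mean of compounds lying between control limits plus 3 SD, set per campaign, cut at about 8.5% in these data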;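 further: 0% = DMSO-only wells as the low control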
GC-A act – GC-A (human) enzyme activation; P16066; HEK293 GC-A cells, cGMP TR-FRET, EC30 ANP; 0% at EC30 ANP, 100% saturating ANP; activation, % at 10 µM; 370,000 tested, 0.14% active; in the data active means activation above about 40%
ADAM10 inh – inhibits human ADAM10 | AID 720582 | inhibition, % at 7 µM | O14672 | 370,000 tested, 0.62% active | recombinant ADAM10, EDANS/DABCYL FRET peptide cleavage, 3 h;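 active means inhibition above a per-campaign cutoff equal to the mean of compounds falling between control-based bounds plus 3 SD, cut at about 20% in these data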;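 further: 0% = DMSO wells while the 100% control is not disclosed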
ADAM10 confirm – human ADAM10 inhibition, confirmation | 2,100 tested, 1% active | ADAM10 QFRET peptide cleavage, EDANS fluorescence | shares compounds with ADAM10 inh | inhibition, % at 6.95 µM;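 active means inhibition above about 20% chosen separately for each screening run, limit read from the data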;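 further: 0% = DMSO wells and 100% = marimastat wells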
ADAM17 ctr – counter-screen for ADAM10 exosite inhibitors: inhibitors of human ADAM17; shares compounds with ADAM10 inh; ADAM17 QFRET peptide cleavage, EDANS fluorescence; inhibition, % at 6.95 µM; 2,100 tested, 0.5% active;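 active means mean triplicate inhibition above the solvent-only control wells' mean plus 3 SD, cut at about 12% in these data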;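 further: 0% = DMSO wells and 100% = marimastat wells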
The depositor's hits bear a star; x = no result shown.

SMILES | NPR2 activator | FAS-TE inh | ADAM17 inh | GC-A act | ADAM10 inh | ADAM10 confirm | ADAM17 ctr
C[C@H]1[C@@H](c2ccccc2)OC(O)([C@H](Cc2ccccc2)NC(=O)OC(C)(C)C)CN1C (some centres undefined) | -12 | x | -1 | -8 | 3 | x | x
CCOC1=C2CN(S(=O)(=O)c3ccc(C)cc3)C(c3ccc(CC)cc3)CC2n2c(=O)n(-c3ccccc3)c(=O)n2C1 (centres undefined) | -5 | x | 4 | 2 | 3 | x | x
CCC(CC)CN1CCC(CN2C(=S)NC[C@@H]2Cc2ccccc2)CC1 | -2 | x | -3 | 0 | -2 | x | x
CCOC(=O)CCC(=O)Nc1cc(S(=O)(=O)N2CCOCC2)ccc1N1CCCCC1 | 4 | -6 | -1 | 0 | 22* | 0 | 0
Cc1ccccc1Cn1cc(COC(=O)NCCc2ccccc2)nn1 | 1 | x | -1 | 1 | 0 | x | x
NC(=O)c1c(N)[nH]c(C(=O)c2ccccc2)c1-c1cccc2ccccc12 | -1 | x | -2 | -1 | -6 | x | x
CCCn1nc([N+](=O)[O-])c(C(C#N)c2nc3ccccc3o2)c(Cl)c1=O (centres undefined) | 2 | 24 | 7 | -3 | 21* | 2 | 0
C=CCNC(=O)NCC1CCN(Cc2ccc(OC)cc2)CC1 | 3 | x | 2 | 3 | 2 | x | x
C(=C\c1ccccc1)/CSc1nnc(Cc2cccs2)n1-c1ccccc1 | -10 | x | 3 | -19 | 1 | x | x
COc1cccc(/C(C)=N/NS(=O)(=O)c2ccc(Cl)cc2)c1 | -1 | -2 | -5 | 1 | -5 | x | x
CC1CCCC(C)N1C(=C(Cl)Cl)C(=C1SCCS1)[N+](=O)[O-] (centres undefined) | -1 | 29 | 8 | 0 | 21* | 1 | 1
Cc1cccc(NC(=S)NNC(=O)c2cccc([N+](=O)[O-])c2)c1 | -4 | 20 | 3 | 2 | 21* | -2 | 0
CC(O)(c1cccc(F)c1)c1nc(-c2cc3ccccc3o2)cs1 (centres undefined) | -4 | 27 | 6 | 3 | 22* | 6 | 2
COc1ccc(CNS(=O)(=O)/C=C/c2cc(C)ccc2CNC(=O)OC(C)(C)C)cc1 | -6 | x | 4 | -1 | 4 | x | x
O=C(NNC(=S)Nc1ccc(Cl)cc1Cl)c1ccc(N2CCOCC2)c([N+](=O)[O-])c1 | 2 | 15 | 4 | 1 | 7 | x | x
Cc1ccc(OCC(O)Cn2c3ccccc3c3ccccc32)cc1 (centres undefined) | -6 | 28 | 7 | -1 | 21* | 18 | 7
O=C(NCc1cn(-c2ccccc2)nc1-c1ccccc1)c1cc([N+](=O)[O-])cc([N+](=O)[O-])c1 | 5 | 26 | -2 | -3 | 9 | x | x
Cc1ccc2c(c1)[C@H]1[C@H](CO2)[C@H](c2ccccc2)[C@]2(C)C(=O)N(Cc3ccc(F)cc3)CC(=O)N12 | -10 | 24 | 1 | -4 | 15 | x | x
Cc1nn(C)cc1CNC(=O)Nc1ccc(Br)cc1Cl | -4 | -2 | 2 | -4 | 85* | -1 | 0
CC(O)(c1ccccc1)c1nc(-c2csc3ccccc23)cs1 (centres undefined) | 0 | 16 | 7 | 2 | 21* | 5 | 2
C=CCC[C@H](Cc1ccc(F)cc1)C(=O)OC[C@@H](Cc1c[nH]c2ccccc12)NC(=O)[C@H](CC=C)CC(=O)NCCO | -2 | 11 | 7 | -4 | 21* | 4 | 0
COc1ccccc1C(=O)NCCC(=O)Nc1ccc(S(=O)(=O)N2CC(C)CC(C)C2)cc1 (centres undefined) | 5 | 22 | 9.6* | -5 | 29* | 3 | 1
COc1ccc(C)c2sc(N(CCCN(C)C)C(=O)c3ccc(S(=O)(=O)N4CCc5ccccc5C4)cc3)nc12 | -2 | 18 | -9 | -8 | 31* | 21* | 11
C[C@H]1CCCCO[C@H](CN(C)C(=O)Nc2ccc(F)cc2)[C@@H](C)CN([C@@H](C)CO)C(=O)c2cc(NC(=O)Nc3ccc4c(c3)OCO4)ccc2O1 | -1 | 43 | 8 | 7 | 23* | 10 | 3

Screening results deposited in PubChem by several laboratories.
